Test results: PubChem BioAssay (NCATS)
Records with an inconclusive call do not appear. A call without a number means that no potency is given here. The source made the active and inactive calls. The call rests on the fitted dose curve; in most records, active means well fitted curve in the direction sought with a large enough effect; inconclusive means small, poorly fitted or top-dose-only effect, or another doubt; inactive means no such curve, though single readings can be large; an effect the other way counts as inactive or inconclusive.

Legend:
[1] = Quantitative High-Throughput drug screen in 47 multiple myeloma cell lines against the NCATS MIPE library collection: EJM_DSMZ cell viability assay (AID 1918926; further: nearly all actives have a fitted effect of over 30% in size; further: potency means the concentration at half of the fitted maximal effect); conditions: EJM myeloma cell viability, CellTiter-Glo ATP, 48 h; series mostly up to 45.8 µM
Summary of the method: (§1)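 Inhibition of cell viability is measured here. Each line was plated at 500 cells per well, treated with MIPE 4.0 drugs, kept 48 hours at 37C, then assayed for ATP content by CellTiter-Glo luminescence.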

[2] = Quantitative High-Throughput drug screen in 47 multiple myeloma cell lines against the NCATS MIPE library collection: ARP1_JJKsccF8 cell viability assay (AID 1918928; further: nearly all actives have a fitted effect of over 40% in size; further: potency means the concentration at half of the fitted maximal effect); conditions: ARP1 myeloma cells viability, CellTiter-Glo ATP, 48 h; series mostly up to 45.8 µM
Summary of the method: (§2)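 Cell viability inhibition in this qHTS is measured via ATP content (CellTiter-Glo) after 48 h drug exposure at 37 °C. Wells hold 500 cells; DMSO-treated wells define 100% and medium-only wells 0%.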

[3] = Quantitative High-Throughput drug screen in 47 multiple myeloma cell lines against the NCATS MIPE library collection: JIM3_ECACC cell viability assay (AID 1918963; further: nearly all actives have a fitted effect of over 35% in size; further: potency means the concentration at half of the fitted maximal effect); conditions: JIM3 myeloma viability, CellTiter-Glo ATP, 48 h; series mostly up to 45.8 µM
Summary of the method: (§3)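 qHTS of the MIPE 4.0 collection: 500 myeloma cells/well, 48 h drug exposure at 37C in 5% CO2, then CellTiter-Glo for 5 min at room temperature before luminescence reading.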

[4] = Quantitative High-Throughput drug screen in 47 multiple myeloma cell lines against the NCATS MIPE library collection: ARD_JJKsccE7 cell viability assay (AID 1918929; further: potency means the concentration at half of the fitted maximal effect); conditions: ARD myeloma cell line viability, CellTiter-Glo, 48 h; series mostly up to 45.8 µM
Summary of the method: as §1

[5] = Quantitative High-Throughput drug screen in 47 multiple myeloma cell lines against the NCATS MIPE library collection: AMO1_DSMZ cell viability assay (AID 1918927; further: nearly all actives have a fitted effect of over 30% in size; further: potency means the concentration at half of the fitted maximal effect); conditions: AMO1 myeloma cells viability, CellTiter-Glo ATP luminescence, 48 h; series mostly up to 45.8 µM
Summary of the method: as §1

[6] = Quantitative High-Throughput drug screen in 47 multiple myeloma cell lines against the NCATS MIPE library collection: Karpas620_DSMZ cell viability assay (AID 1918959); conditions: Karpas620 myeloma viability, CellTiter-Glo ATP luminescence, 48 h; series mostly up to 45.8 µM; further: nearly all actives have a fitted effect of over 30% in size; further: potency means the concentration at half of the fitted maximal effect
Summary of the method: as §3

[7] = Quantitative High-Throughput drug screen in 47 multiple myeloma cell lines against the NCATS MIPE library collection: KMM1_JCRB cell viability assay (AID 1918960); conditions: KMM1 myeloma viability, CellTiter-Glo ATP luminescence, 48 h; series mostly up to 45.8 µM; further: nearly all actives have a fitted effect of over 30% in size; further: potency means the concentration at half of the fitted maximal effect
Summary of the method: as §2

[8] = Quantitative High-Throughput drug screen in 47 multiple myeloma cell lines against the NCATS MIPE library collection: KHM11_PLB cell viability assay (AID 1918962); conditions: KHM11 myeloma cell viability, CellTiter-Glo ATP luminescence, 48 h; series mostly up to 45.8 µM; further: nearly all actives have a fitted effect of over 35% in size
Summary of the method: as §3

[9] = Quantitative High-Throughput drug screen in 47 multiple myeloma cell lines against the NCATS MIPE library collection: Karpas417_ECACC cell viability assay (AID 1918961); conditions: Karpas417 myeloma viability, CellTiter-Glo ATP luminescence, 48 h; viability (% of DMSO): at 45.8 µM (top of the series) unless noted
Summary of the method: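 Luminescent ATP measurement with CellTiter-Glo gives viability, scaled between DMSO-only wells (100%) and media-only wells (0%). Cells, 500 per well, faced library compounds for 48 hours at 37C.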

Row | SMILES | Potency [1] | Potency [2] | Potency [3] | Potency [4] | Potency [5] | Potency [6] | Potency [7] | Potency [8] | viability (% of DMSO) [9] | Potency [9]
1 | COc1ccccc1-c1cccc(-c2c(O)c3cc(C#N)c(Cl)cc3[nH]c2=O)c1 | inactive | inactive | 42.9 µM (active) |  |  |  |  |  |  | 
2 | COc1ccc(CCN2CCN(CCCc3ccccc3)CC2)cc1OC | inactive | inactive | inactive | 13.2 µM (active) |  |  |  |  |  | 
3 | CCn1cc(C(=O)O)c(=O)c2cc(F)c(N3CCNC(C)C3)c(F)c21 (centres undefined) | inactive | inactive | inactive | inactive | inactive | inactive | inactive | inactive |  | 
4 | Cc1oncc1C(=O)Nc1ccc(C(F)(F)F)cc1 | 20.9 µM (active) |  |  | inactive | inactive | inactive | inactive |  |  | 
5 | CCCCCCCc1ccc(CCc2cccc(O)c2C(=O)O)cc1 | inactive |  | 20.9 µM (active) |  | inactive | inactive |  |  |  | 
6 | CCC(C)(C)C(=O)O[C@H]1C[C@@H](C)C=C2C=C[C@H](C)[C@H](CC[C@@H]3C[C@@H](O)CC(=O)O3)[C@H]21 | inactive | 20.9 µM (active) | 14.8 µM (active) | 16.6 µM (active) | 18.7 µM (active) |  | 26.4 µM (active) |  |  | 
7 | CC1(C)SCCN(S(=O)(=O)c2ccc(OCC#CCO)cc2)[C@@H]1C(=O)NO | inactive | 2.35 µM (active) | inactive | inactive | 2.64 µM (active) | inactive |  |  |  | 
8 | N=c1nc(N2CCCCC2)cc(N)n1O | inactive |  | inactive | inactive | inactive | inactive | inactive |  |  | 
9 | Cc1cc(C=c2sc3nc4ccccc4n3c2=O)c(C)n1-c1ccccc1 | 6.62 µM (active) | 6.62 µM (active) | inactive | inactive | inactive | inactive | inactive |  |  | 
10 | Cn1c(=O)c(F)c(Nc2ccc(I)cc2F)c2c(=O)n(C[C@@H](O)CO)cnc21 | inactive |  | 3.32 µM (active) |  |  | 0.0118 µM (active) | 16.6 µM (active) |  |  | 
11 | c1ccc([C@H]2CN3CCSC3=N2)cc1 | inactive | inactive | inactive | inactive | inactive | inactive | inactive |  |  | 
12 | CCCS(=O)(=O)Nc1ccc(F)c(C(=O)c2c[nH]c3ncc(Cl)cc23)c1F | inactive |  | 16.6 µM (active) | 18.7 µM (active) | 20.9 µM (active) | 20.9 µM (active) | 16.6 µM (active) |  |  | 
13 | N#CC[C@H](C1CCCC1)n1cc(-c2ncnc3[nH]ccc23)cn1 | 7.43 µM (active) |  | 6.62 µM (active) |  | 6.62 µM (active) | 5.26 µM (active) |  |  |  | 
14 | O=C1CCc2cc(OCCCCc3nnnn3C3CCCCC3)ccc2N1 | inactive |  | inactive |  | inactive | inactive | inactive |  | 113% (active) | 
15 | CCCc1nn(C)c2c(=O)[nH]c(-c3cc(S(=O)(=O)N4CCN(C)CC4)ccc3OCC)nc12 | inactive |  |  | inactive | inactive |  | inactive |  |  | inactive
16 | CCCC(CCC)C(=O)O | inactive |  |  | inactive | inactive | inactive | inactive | inactive |  | 
17 | Cc1ccccc1C(OCCN(C)C)c1ccccc1 (centres undefined) | inactive | inactive | inactive | inactive | inactive | inactive | inactive |  |  | 
